# Assay results taken from PubChem BioAssay AID463173 (ICCB-Longwood Screening Facility, Harvard Medical School, 2010).
# Screen size: about 52,000 compounds; about 4,300 (8.3%) were called active. Many of the other results were omitted from the sample, so actives are more common in it than they were. Unmarked numbers belong to inactive results. Cut-off read from the data, not from the text of the source: active = survival mostly below about 52% (no sharp cut-off); inactive = mostly above about 56%.
# Test system: DeltatarO mutant
# Assay: S. aureus survival, RN4220 and DeltatarO strains – OD600, teichoic acid synthesis inhibitors, primary screen (AID 463173)
# Settings: S. aureus RN4220 wild type/DeltatarO growth, OD600, 18 h, stronger effect = lower value, screened at 18.75 µg/mL (by protocol)
row,SMILES,survival
1,Cc1ccc(CNC(=O)Cn2c(=O)ccc3cc(S(=O)(=O)N4CCC(C)CC4)ccc32)cc1,37% (active)
2,Cc1ccc(NC(=O)NCCc2c(C)nn(C)c2C)c(Cl)c1,72%
3,CCC(=O)N1CCc2cc(S(=O)(=O)Nc3cc(C)ccc3OC)ccc21,84%
4,COc1ccc(CNC(=O)CSc2nc3ccccc3nc2Cc2ccccc2OC)cc1,70%
5,CCC(CO)Nc1ncnc2c1cnn2-c1ccc(C)cc1 (configuration not stated),-5% (active)
6,CC(=O)OC(COCc1ccccc1)Cn1cnc2ccccc21 (configuration not stated),69%
7,Oc1c(C(c2ccc(Cl)cc2Cl)N2CCCC2)sc2nc(-c3ccco3)nn12 (configuration not stated),68%
8,CCOc1ccc(-c2nc(Cn3c(=O)cc(-c4ccccc4)c4c(C)nn(C)c43)c(C)o2)cc1,128%
9,COc1ccc(Cl)cc1NC(=O)c1cc(S(=O)(=O)N(C)Cc2ccccc2)ccc1F,74%
10,c1ccc(CN2CCN(c3ncnc4c3cnn4-c3ccccc3)CC2)cc1,69%
11,O=C(NCc1cccc(Cl)c1)C1CCCN(c2ncnc3onc(-c4ccc(F)cc4)c23)C1 (configuration not stated),90%
12,CCS(=O)(=O)c1cccc(C(=O)Nc2ccc(-c3nc4ccccc4s3)c(O)c2)c1,85%
13,CCOC(=O)c1ccc(NC(=O)CSc2ccc(-c3sc(C)nc3C)nn2)cc1,37% (active)
14,Cc1ccc(-n2nc(C)c3c(C)c(CCC(=O)NCc4ccc(Cl)cc4)c(C)nc32)cc1,89%
15,O=C(Cc1cccs1)NC1CC(=O)N(c2ccccc2)C1 (configuration not stated),88%
16,Cc1cccc(N2CCN(C(=O)CN3C(=O)COc4ccc(S(=O)(=O)N5CCC(C)CC5)cc43)CC2C)c1 (configuration not stated),67%
17,CC(C)c1ccccc1NC(=O)C(Cc1c[nH]c2ccccc12)NC(=O)OC(C)(C)C (configuration not stated),162%
18,CCCN(C(=O)c1cn(CC(C)C)c(=O)c2cc(OC)c(OC)cc12)c1cccc(C)c1,152%
19,CCOC(=O)CCN(c1ccccc1)S(=O)(=O)c1ccc2[nH]c(=O)ccc2c1,95%
20,Cc1nn(C(=O)c2cccc([N+](=O)[O-])c2C)c(C)c1S(=O)(=O)N1CCCCCC1,-2% (active)
21,CC(C)Oc1ccc(C(=O)N2CCN(CCc3ccccn3)CC2)cc1,68%
22,CCc1ccccc1NC(=O)C(CC)Oc1ccccc1-c1nnc(-c2ccccc2)o1 (configuration not stated),32% (active)

row,SMILES,survival
1,CN1C(=O)Cc2cc(S(=O)(=O)N3CCN(c4cccc(C(F)(F)F)c4)CC3)ccc21,116%
2,Cc1cc(OCCn2c(C3CC(=O)N(Cc4ccc(F)cc4)C3)nc3ccccc32)ccc1Cl (configuration not stated),1% (active)
3,CCCCNC(=O)C1CCN(c2nc(OC)nc(OC)n2)CC1,83%
4,CS(=O)(=O)N1CCC(n2c(C(F)(F)F)nc3cccnc32)CC1,47% (active)
5,Cc1ccc(C)c(NC(=O)C(=O)NCCc2csc3nc(-c4ccccc4C)nn23)c1,109%
6,COc1cccc(NC(=O)N(Cc2cn(C)c3ccccc23)C2CCCCCC2)c1,-13% (active)
7,COc1ccccc1NC(=O)N1CCN(Cc2ccccc2)CC1,87%
8,CCOc1cccc2sc(NC(=O)c3ccc(S(=O)(=O)N4CCCCC4C)cc3)nc12 (configuration not stated),37% (active)
9,CCCCN(CCCNC(=O)c1cc(Nc2ccc(OC)cc2OC)nc2ccccc12)Cc1ccccc1,99%
10,COc1ccc(-c2noc(N3CCN(c4cccc(C)c4C)CC3)n2)cc1OC,94%
11,CCN(C(=O)Cn1nc(Cc2ccncc2)c2ccccc2c1=O)c1cccc(Cl)c1,83%
12,Cc1cc(NC(=O)c2ccco2)cc(-c2nc3cc(Cl)ccc3o2)c1O,79%
13,O=C(O)/C=C/C(=O)Nc1ccc(-c2nc3ccccc3o2)cc1,74%
14,CCOC(=O)C1CCN(S(=O)(=O)c2cc3c4c(c2)CC(=O)N4CCC3)CC1,83%
15,COc1ccc(-c2nc3n(c2NC(C)(C)C)CCN(C(=O)Cc2ccccc2F)C3)cc1,88%
16,CCOc1ccc(NC(=O)CC2C(=O)N(c3ccccc3)C(=O)N2Cc2cccc(OC)c2)cc1 (configuration not stated),102%
17,Cc1ccc(NC(=O)C(CC(C)C)N2Cc3ccccc3C2=O)cc1F (configuration not stated),-5% (active)
18,Cc1oc(-c2cccc(Cl)c2)nc1CS(=O)(=O)CC(=O)NCc1ccccc1Cl,49%
19,Cc1ccc(N2CCN(c3c(CN4CCCC4)c(=O)oc4ccccc34)CC2)c(C)c1,67%
20,CCCn1c2c(c(O)c(C(=O)Nc3ccccc3F)c1=O)CCCC2,93%
21,CCOc1cc(C(=O)NCc2nc(-c3cccc(C)c3)no2)cc(OCC)c1OCC,70%
22,CS(=O)(=O)N1CCc2cc(C(=O)N3CCN(c4ccccc4F)CC3)ccc21,45%

row,SMILES,survival
1,Cc1ccc(NC(=O)c2ccco2)cc1NC(=O)CSc1ncnc2sc3c(c12)CCC3,54%
2,O=C(Nc1nc2n(n1)C(c1ccccc1)C=C(c1ccccc1)N2)c1ccccc1 (configuration not stated),109%
3,CCSc1nnc2n(-c3ccccc3)c(=O)c3c4c(sc3n12)CCCC4,95%
4,CCOc1ccc(NC(=O)CCNS(=O)(=O)c2cccc3nsnc23)cc1,52%
5,COc1ccc(NC(=O)CSc2nc3ccccc3nc2N2CCOCC2)c(OC)c1,76%
6,Cc1nn(CCCC(=O)Nc2cc(C(F)(F)F)ccc2Cl)c(=O)c2c1sc1ccccc12,78%
7,CCc1ccc(-c2cn3c(n2)sc2cc(C(=O)NCCCc4ccccc4)ccc23)cc1,70%
8,O=C(Nc1ccccc1-c1nc2ccccc2s1)c1ccc(F)cc1,81%
9,COc1cc2ccccc2cc1C(=O)Nc1cccc(-c2nc3ccccc3o2)c1,7% (active)
10,Cc1ccc(CN2CCSc3ccc(C(=O)N4CCN(c5ccc(Cl)cc5)CC4)cc32)cc1,72%
11,Cc1ccc(NC(=O)/C=C/c2ccc(C)o2)c(C)c1,46%
12,Cc1ccc(C(=O)O)cc1Nc1nc2ccccc2n2nnnc12,82%
13,CCc1nc(-c2cc(S(=O)(=O)N3CCN(c4ccc(F)cc4)CC3)ccc2OC)no1,49%
14,Cc1ccc(-c2cn3c(n2)sc2cc(C(=O)NCc4cccs4)ccc23)cc1,78%
15,Cc1cc2c(cc3c(SCc4cccc(Cl)c4)nnc(C)n32)o1,56%
16,Cc1ccc2c(CC(=O)Nc3cccc(C(F)(F)F)c3)coc2c1,1% (active)
17,O=C(Cn1cnc(S(=O)(=O)N2CCCC2)c1)Nc1cccc(F)c1,91%
18,COc1cc(C(=O)N2CCC(c3nc4ccccc4o3)CC2)cc(OC)c1OC,91%
19,Cc1cc(C)c2nc(NC(=O)c3ccc(S(=O)(=O)N4CCCC4)cc3)sc2c1,102%
20,COc1ccc(C(=O)Nc2nc3c(s2)CCCC3)cc1Cl,53%
21,COc1ccc(CNC(=O)CN2C(=O)CCn3nc(-c4ccccc4)cc32)c(OC)c1,69%
22,CCOc1ccccc1N(C)C(=O)c1cc2c(s1)-c1ccccc1OC2,-2% (active)

row,SMILES,survival
1,CCOc1ccc(NC(=O)Cn2cc(C(=O)c3ccc(C)c(C)c3)c(=O)c3cc4c(cc32)OCCO4)cc1,62%
2,N#Cc1cccc(NC(=O)CCNS(=O)(=O)c2ccc3c(c2)CCN3C(=O)C2CC2)c1,82%
3,CCCC(=O)Nc1nnc(SCc2cc(=O)n3ccccc3n2)s1,87%
4,CCOC(=O)CNC(=O)N1CCN(S(=O)(=O)c2ccc3c(ccn3C)c2)CC1,32% (active)
5,CCOc1ccc(CCNC(=O)CCCc2cc(-c3ccc(OCC)cc3)on2)cc1,92%
6,Cc1ccc(Nc2c(-c3ccncc3)nc3ccc(C)cn23)cc1,102%
7,O=C(O)CCOc1ccc2c(c1)OCCO2,82%
8,CCOC(=O)c1ccc(NC(=O)c2cn(-c3ccccc3)nc2-c2ccc(C)cc2)cc1,57%
9,CSc1ccc(CCNC(=O)c2csc3c2CCCCC3)cc1,63%
10,O=C(O)c1ccc(Nc2nc3ccccc3c3nncn23)cc1,95%
11,COc1ccc(CCNC(=O)CCc2c(C)nc3cc(-c4ccccc4OC)nn3c2C)c(OC)c1,54% (active)
12,CCC1CCCCN1C(=O)Cn1c(=O)n(CCCCCC(=O)NCc2ccc(F)cc2)c(=O)c2sccc21 (configuration not stated),170%
13,O=C(Cn1ccn(-c2ccc(F)c(F)c2)c(=O)c1=O)Nc1ccccc1F,65%
14,COc1ccc(Nc2ncc(C(=O)Nc3cccc(OC)c3)c3ccccc23)cc1,106%
15,CCC(Oc1ccccc1F)C(=O)N1CCC(c2nc3ccccc3s2)CC1 (configuration not stated),2% (active)
16,COCC(=O)N1CCC(n2nnc3cc(F)ccc32)CC1,53%
17,CC(=O)Nc1c(C)nn(-c2ccccc2)c1N1CCC(C(=O)NCc2cccc(F)c2)CC1,6% (active)
18,Cc1ccc(NC(=O)CSc2cc(=O)n(C)c3ccc(Cl)cc23)c(Br)c1,79%
19,Cc1ccc(S(=O)(=O)N(CCc2ccccc2)CC(=O)Nc2ccc(Br)cc2)cc1,75%
20,O=C(CC1N=C2c3ccccc3N=C(SCc3ccc(F)cc3)N2C1=O)NC1CCCCC1 (configuration not stated),124%
21,CC(C)OC(=O)c1cc2c(ccn2C)n1CCC#N,96%
